One experiment addresses Albumin (Bos taurus) (UniProt P02769). The experiment can be described thus: compounds binding labelled BSA control protein – biochemical, small-molecule microarray, Alexa647 label, 635/667 nm fluorescence, artefact control for SMM control protein annotation, profiling panel (AID 1118).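 Note: score merges 667 nm emission intensity and signal-to-noise per printed compound spot.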 The settings on record: BSA-A647 binding, fluorescence 635 nm, higher = more signal.
A short description of experiment [1]: probe aXIP binding to arrayed compounds – biochemical, NeuroSMM set, 635/667 nm fluorescence, primary screen (AID 1119).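 Note: probe is the protein aXip251-270 applied at 1 µg/mL to compound-printed slides; binding of probe to printed compounds measured as 667 nm fluorescence plus signal to noise.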 The conditions noted are these: small-molecule microarray, higher = more signal, called active from +8 up or from −8 down.
The nature of experiment [2]: probe aNOTCH3 binding on compound microarray – biochemical, small-molecule microarray, 635/667 nm fluorescence, primary screen (AID 1120).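 Note: probe is a biotin-tagged antibody raised against NOTCH3 rather than NOTCH3 protein; score merges spot fluorescence near 667 nm with spot signal to noise.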 The settings on record: higher = more signal.
The nature of experiment [3]: probe aNOTCH2 binding on compound microarray – biochemical, small-molecule microarray, 635/667 nm fluorescence, primary screen (AID 1121).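 Note: score merges feature fluorescence read at 667 nm with its signal to noise.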 The conditions noted are these: higher = more signal.
Experiment [4] deals with Carbonic anhydrase 2 (Homo sapiens) (UniProt P00918). The experiment can be described thus: compounds binding carbonic anhydrase 2 – biochemical, small-molecule microarray, Alexa647-labelled CAII, profiling panel (AID 1122). The conditions noted are these: CAII-A647 binding fluorescence, higher = more signal.
Experiment [5] is described as follows: COS7 lysate on small-molecule microarray, probe aHis, 635 nm (AID 1123).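 Note: z-score combines 667nm fluorescence intensity with signal-to-noise per printed compound spot.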 The conditions noted are these: COS7 cell lysate, fluorescence, higher = more signal.
Experiment [6] is described as follows: probe aLAP1 signal on lysate-treated microarray – cell lysate, small-molecule microarray, COS7 lysate, primary screen (AID 1124).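 Note: lysate comes from COS7 cells expressing LAP1 and is applied at 0.3 µg/mL; score merges spot fluorescence near 667 nm with signal-to-noise over triplicate slides.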 The settings on record: probe aLAP1, fluorescence, higher = more signal.
A further experiment deals with Sam68 (KHDRBS1). The experiment can be described thus: compounds binding KHDRBS1 protein – biochemical, small-molecule microarray, 635 nm fluorescence, primary screen (AID 1125).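 Note: score merges 667 nm channel intensity with signal to noise over triplicate slides.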 The conditions noted are these: higher = more signal.
Experiment [7] deals with Chordin-like protein 2 (CHRDL2). As to the kind of experiment: compounds binding chordin-like 2 – biochemical, small-molecule microarray, 635 nm fluorescence, primary screen (AID 1126).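 Note: printed compound slides probed with Chrdl2 protein at 4 µg/mL for 1 h at 4 C; score merges 667 nm emission intensity with signal to noise over three replicate slides.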 The settings on record: fluorescence 635 nm, higher = more signal.
The target of experiment [8] is Concanavalin-A (Canavalia ensiformis) (UniProt P02866). The experiment can be described thus: compounds binding concanavalin A lectin – biochemical, small-molecule microarray, Alexa647 label, 635 nm, artefact control for SMM control protein annotation, primary screen (AID 1127).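 Note: z combines 667 nm emission intensity with signal-to-noise across three replicate slides.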 The conditions noted are these: ConA-A647 binding fluorescence, higher = more signal.
Experiment [9] is described as follows: compounds binding Alexa647 anti-His antibody – biochemical, small-molecule microarray, 635 nm fluorescence, artefact control for SMM control protein annotation, primary screen (AID 1128).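 Note: score merges feature fluorescence with signal-to-noise for each printed compound spot.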 The conditions noted are these: higher = more signal.
Experiment [10] deals with Human papillomavirus type 1a E7 protein (residues 1-88). The experiment can be described thus: HPV1a E7 small-molecule binders, primary screen, biochemical, small-molecule microarray, residues 1-88, 635 nm (AID 1129). The settings on record: small-molecule microarray binding, fluorescence 635 nm; higher = more signal.
Experiment [11] concerns the target Focal adhesion kinase 1 (Homo sapiens) (UniProt Q05397). As to the kind of experiment: PTK2 protein binding on printed compound slides – biochemical, small-molecule microarray, 635/667 nm fluorescence, BSA, DTT, primary screen (AID 1130).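 Note: composite of spot emission at 667 nm and signal to noise over triplicate slides.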 The settings on record: 635 nm fluorescence, higher = more signal.
In experiment [12] the test system is Fibrinogen (Alexa647-labelled). As to the kind of experiment: Alexa647-fibrinogen binding to printed small molecules – biochemical, small-molecule microarray, 635/667 nm fluorescence, artefact control for SMM control-protein annotation, profiling panel (AID 1131).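 Note: z-score merges 667 nm fluorescence with per-spot signal-to-noise over triplicate slides.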 The settings on record: fibrinogen-A647 binding fluorescence, higher = more signal.
In experiment [13] the target is Follistatin (Homo sapiens) (UniProt P19883). The experiment can be described thus: FST protein binding to printed compounds – biochemical, small-molecule microarray, 635/667 nm fluorescence, primary screen (AID 1132). The settings on record: 635 nm fluorescence, higher = more signal.
The target in experiment [14] is Fibroblast growth factor 2 (Homo sapiens) (UniProt P09038). The experiment can be described thus: basic fibroblast growth factor binding to printed compounds – biochemical, small-molecule microarray, 635/667 nm fluorescence, primary screen (AID 1133). The conditions noted are these: FGF2, fluorescence 635/667, higher = more signal.
The nature of experiment [15]: JC-1 mitochondrial potential readout, lung cancer cells – cell-based, A549, JC-1 fluorescence, basal, 24 h, 100 nL, profiling panel (AID 1138).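 Note: A549 lung adenocarcinoma cells under basal conditions with no added stimulus; test concentration not given here.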 The conditions noted are these: higher = more signal.
The subject of a further experiment is Lefty1. The experiment can be described thus: Lefty1 protein binding to printed compounds – biochemical, small-molecule microarray, 635/667 nm fluorescence, primary screen (AID 1139). The settings on record: fluorescence 635/667, higher = more signal.
The test system of experiment [16] is wheat germ agglutinin (Triticum aestivum), Alexa647-labelled. The experiment can be described thus: Alexa647-WGA lectin binding to printed small molecules – biochemical, small-molecule microarray, 635/667 nm fluorescence, artefact control for SMM control-protein annotation, profiling panel (AID 1140).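 Note: score merges 667 nm feature emission with signal to noise over triplicate slides.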 The conditions noted are these: WGA-A647 binding, 635 nm fluorescence, higher = more signal.

Experiment [17] addresses Luciferin 4-monooxygenase (Photinus pyralis) (UniProt P08659). The experiment can be described thus: inhibition of purified Photinus pyralis luciferase – biochemical, luminescence, purified enzyme, 2006 set, primary screen (AID 1141).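 Note: cell-free assay with purified firefly luciferase at 100 ng per well in PBS; test concentration not given here.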 The settings on record: purified firefly luciferase, SteadyGlo luminescence, 30 min; higher = more signal, called active from +8 up or from −8 down.

Activity calls are given as the source filed them.

Chain of Follistatin (Homo sapiens) (P19883 whole entry, looked up): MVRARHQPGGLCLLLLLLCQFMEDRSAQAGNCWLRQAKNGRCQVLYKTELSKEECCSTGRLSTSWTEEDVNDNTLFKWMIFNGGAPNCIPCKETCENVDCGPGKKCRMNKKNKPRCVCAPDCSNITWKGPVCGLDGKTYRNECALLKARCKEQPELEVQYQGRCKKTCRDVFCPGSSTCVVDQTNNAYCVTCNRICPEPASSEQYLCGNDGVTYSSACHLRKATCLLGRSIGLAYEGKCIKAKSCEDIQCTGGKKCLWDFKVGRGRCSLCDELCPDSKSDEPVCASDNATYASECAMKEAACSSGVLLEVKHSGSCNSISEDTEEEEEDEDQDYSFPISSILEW
Chain of Focal adhesion kinase 1 (Homo sapiens) (Q05397 whole entry, looked up): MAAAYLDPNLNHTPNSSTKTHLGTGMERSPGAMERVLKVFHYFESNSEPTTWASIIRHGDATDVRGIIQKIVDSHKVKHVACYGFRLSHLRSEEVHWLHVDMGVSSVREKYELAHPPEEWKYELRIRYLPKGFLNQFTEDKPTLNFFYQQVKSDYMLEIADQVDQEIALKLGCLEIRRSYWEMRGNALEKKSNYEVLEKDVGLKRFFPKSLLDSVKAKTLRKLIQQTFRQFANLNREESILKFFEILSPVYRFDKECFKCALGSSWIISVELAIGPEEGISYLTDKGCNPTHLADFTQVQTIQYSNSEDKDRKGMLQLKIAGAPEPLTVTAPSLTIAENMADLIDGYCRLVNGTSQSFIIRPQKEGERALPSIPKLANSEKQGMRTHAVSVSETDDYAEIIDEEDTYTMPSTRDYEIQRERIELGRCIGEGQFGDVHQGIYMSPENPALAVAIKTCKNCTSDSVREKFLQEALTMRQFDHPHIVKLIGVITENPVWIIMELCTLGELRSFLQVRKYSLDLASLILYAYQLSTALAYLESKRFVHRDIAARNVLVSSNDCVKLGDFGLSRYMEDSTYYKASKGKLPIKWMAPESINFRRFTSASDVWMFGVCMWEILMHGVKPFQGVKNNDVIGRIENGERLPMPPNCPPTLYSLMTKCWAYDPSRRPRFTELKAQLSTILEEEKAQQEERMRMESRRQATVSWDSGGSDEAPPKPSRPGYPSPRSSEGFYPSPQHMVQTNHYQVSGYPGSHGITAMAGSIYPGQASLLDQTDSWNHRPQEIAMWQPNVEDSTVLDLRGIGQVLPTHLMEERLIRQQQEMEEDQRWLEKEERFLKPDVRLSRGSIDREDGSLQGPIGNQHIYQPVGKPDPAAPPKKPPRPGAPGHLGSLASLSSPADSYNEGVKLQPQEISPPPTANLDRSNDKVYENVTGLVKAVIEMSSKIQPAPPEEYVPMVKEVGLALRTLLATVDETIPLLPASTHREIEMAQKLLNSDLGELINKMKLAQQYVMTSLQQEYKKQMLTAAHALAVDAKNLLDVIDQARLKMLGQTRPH
Chain of Fibroblast growth factor 2 (Homo sapiens) (P09038 whole entry, looked up): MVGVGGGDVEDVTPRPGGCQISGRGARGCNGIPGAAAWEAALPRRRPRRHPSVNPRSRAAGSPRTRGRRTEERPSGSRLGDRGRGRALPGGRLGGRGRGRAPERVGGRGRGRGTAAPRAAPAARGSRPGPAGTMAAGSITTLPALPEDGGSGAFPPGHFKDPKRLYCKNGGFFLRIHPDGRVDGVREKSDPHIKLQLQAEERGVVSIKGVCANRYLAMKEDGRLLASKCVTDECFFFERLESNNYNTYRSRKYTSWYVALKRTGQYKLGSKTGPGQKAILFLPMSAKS
Chain of Concanavalin-A (Canavalia ensiformis) (P02866 whole entry, looked up): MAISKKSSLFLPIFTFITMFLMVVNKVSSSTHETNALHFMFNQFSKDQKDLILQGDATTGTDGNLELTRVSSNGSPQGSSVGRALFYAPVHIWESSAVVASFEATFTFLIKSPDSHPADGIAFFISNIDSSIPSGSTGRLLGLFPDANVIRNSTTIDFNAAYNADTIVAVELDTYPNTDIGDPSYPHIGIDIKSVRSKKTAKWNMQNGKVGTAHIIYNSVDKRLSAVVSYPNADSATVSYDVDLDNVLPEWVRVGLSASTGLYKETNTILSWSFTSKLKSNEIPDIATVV
Chain of Albumin (Bos taurus) (P02769 whole entry, looked up): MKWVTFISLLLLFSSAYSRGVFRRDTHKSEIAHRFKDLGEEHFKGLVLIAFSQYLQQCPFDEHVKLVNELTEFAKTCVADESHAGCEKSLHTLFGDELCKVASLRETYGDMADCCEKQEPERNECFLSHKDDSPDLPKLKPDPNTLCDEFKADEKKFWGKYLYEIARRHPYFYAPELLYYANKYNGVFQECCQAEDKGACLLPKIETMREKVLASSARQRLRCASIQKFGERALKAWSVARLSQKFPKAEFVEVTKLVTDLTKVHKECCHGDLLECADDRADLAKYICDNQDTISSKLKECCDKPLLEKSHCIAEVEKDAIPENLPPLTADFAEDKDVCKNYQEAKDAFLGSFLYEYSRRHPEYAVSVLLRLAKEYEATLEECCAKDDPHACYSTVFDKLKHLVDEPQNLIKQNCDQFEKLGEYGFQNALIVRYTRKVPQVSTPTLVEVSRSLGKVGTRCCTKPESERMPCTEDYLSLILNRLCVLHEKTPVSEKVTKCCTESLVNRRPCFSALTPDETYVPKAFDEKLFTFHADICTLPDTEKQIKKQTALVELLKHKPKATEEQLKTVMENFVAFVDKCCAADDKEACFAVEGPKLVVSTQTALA
Chain of Luciferin 4-monooxygenase (Photinus pyralis) (P08659 whole entry, looked up): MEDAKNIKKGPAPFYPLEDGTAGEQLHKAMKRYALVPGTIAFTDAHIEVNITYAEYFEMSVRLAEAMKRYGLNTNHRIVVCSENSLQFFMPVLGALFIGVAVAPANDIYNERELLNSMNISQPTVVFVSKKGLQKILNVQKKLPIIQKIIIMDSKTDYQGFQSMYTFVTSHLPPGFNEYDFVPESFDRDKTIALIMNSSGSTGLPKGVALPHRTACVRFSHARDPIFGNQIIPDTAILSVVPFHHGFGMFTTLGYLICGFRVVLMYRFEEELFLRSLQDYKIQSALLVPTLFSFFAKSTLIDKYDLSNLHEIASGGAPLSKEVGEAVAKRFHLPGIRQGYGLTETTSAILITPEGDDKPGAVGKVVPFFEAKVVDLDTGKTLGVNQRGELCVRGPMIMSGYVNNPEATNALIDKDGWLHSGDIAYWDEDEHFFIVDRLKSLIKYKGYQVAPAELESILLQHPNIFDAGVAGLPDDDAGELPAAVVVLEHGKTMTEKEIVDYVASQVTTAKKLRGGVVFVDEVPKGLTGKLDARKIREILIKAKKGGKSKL

Turning to `COc1ccc([Si](C)(C)[C@@H]2[C@@H](CCO)O[C@]3(C(=O)N(Cc4ccccc4)c4ccccc43)[C@H]2C)cc1`, the composite z-score was 0.152 with Albumin (Bos taurus); -0.113 in experiment [2]; -0.125 in [3]; -0.0193 in experiment [4]; 0.141 in experiment [5]; 0.0521 in experiment [6]. Besides, the composite z-score in the experiment with Sam68 (KHDRBS1) is 0.555; in [7], -0.0822; in experiment [8], 0.421; in experiment [9], 1.42; in experiment [10], 0.319; in experiment [11] it was 0.331. The composite z-score is -0.153 in experiment [12]; 0.32 in experiment [13]; 1.21 in experiment [14]; 0.32 in the experiment with Lefty1; -0.139 in experiment [16]. Moreover, in [1], the composite Z-score is 0.158 (inactive). Besides, the z-score was -0.234 in [15] and -0.238 (inactive) in experiment [17].
With `C[C@@H]1NC(=O)[C@H](Cc2ccccc2)NC(=O)[C@@]23C(=O)N[C@@H](Cc4ccccc4)C2[C@H](C)[C@@]2(C)O[C@H]2C3/C=C/C/C=C\CNC1=O` (stereo not given in full), the composite z-score in the experiment with Albumin (Bos taurus) is 0.0296; in [2] it was -0.0996; in experiment [3], 0.364; in [4] it was 0.82; in experiment [5], -0.741; in [6], -0.634. Moreover, the composite z-score was -0.276 in the experiment with Sam68 (KHDRBS1); 0.399 in [7]; -0.265 in [8]; 0.0093 in [9]; -1.79 in [10]; -0.524 in experiment [11]. Further, the composite z-score in experiment [12] was -0.89; in experiment [13] it was 0.216; in [14], 0.0447; with Lefty1, 0.256; in [16], -0.906. Moreover, the composite Z-score in experiment [1] is 0.0437 (inactive). Also, the z-score in experiment [15] was -0.0521; in [17] it was -0.0116 (inactive).
As for `Cc1ccc(S[C@]2(C(=O)NCCCN(C)C)CC(=O)N(C3CCCCC3)[C@@H]2c2ccc(CO)cc2I)cc1`, the composite z-score with Albumin (Bos taurus) was -1.58; in [2], 0.0836; in experiment [3], -0.107; in experiment [4], 0.442; in experiment [5], 1.51; in experiment [6], 0.379. Further, the composite z-score in the experiment on Sam68 (KHDRBS1) was -0.171; in experiment [7], -0.801; in experiment [8], -1.49; in [9] it was 0.731; in experiment [10], -0.171; in experiment [11], -0.471. Moreover, the composite z-score in experiment [12] is -1.32; in experiment [13], -0.351; in experiment [14], -0.29; in the experiment on Lefty1, -0.695; in experiment [16], -1.54. The composite Z-score in [1] is -0.102 (inactive). Besides, the z-score was 3.41 in [15] and -1.38 (inactive) in experiment [17].
For the molecule `CC(C)[C@H]1NC(=O)[C@@]23C(=O)N[C@@H](Cc4ccccc4)C2[C@H](C)[C@@]2(C)O[C@H]2C3/C=C/C/C=C\CNC(=O)[C@H](C)NC1=O` (stereo not given in full), the composite z-score with Albumin (Bos taurus) is -0.255; in [2], -0.25; in [3], -0.218; in experiment [4], 0.811; in [5], -0.281; in experiment [6] it was -0.258. Besides, the composite z-score in the experiment with Sam68 (KHDRBS1) is -0.762; in experiment [7], -0.433; in experiment [8], -0.671; in [9], 0.661; in experiment [10], -0.983; in experiment [11] it was -0.67. The composite z-score in [12] was -0.908; in [13] it was -0.412; in experiment [14] it was 0.862; in the experiment with Lefty1 it was -0.62; in [16], -1.03. Besides, the composite Z-score in experiment [1] was -0.0247 (inactive). The z-score in experiment [15] is -0.134; in experiment [17], -0.0632 (inactive).
With `O=C(CS)NCCCCCNC(=O)[C@H]1C[C@H]2C(=O)N[C@@H](Cc3ccccc3)C(=O)N2[C@H]1c1ccc(O)cc1`, the composite z-score in the experiment with Albumin (Bos taurus) was 0.237; in experiment [2], 0.114; in experiment [3] it was -0.0598; in experiment [4], 0.436; in [5], 0.704; in experiment [6], 0.393. The composite z-score was found to be 1.32 with Sam68 (KHDRBS1); 0.905 in [7]; 1.17 in experiment [8]; 1.58 in [9]; 1.06 in experiment [10]; 0.485 in [11]. Further, the composite z-score in experiment [12] stood at 0.948; in experiment [13] it was 1.43; in [14], 1.14; in the experiment on Lefty1 it was 0.854; in [16], 1.21. In addition, in experiment [1], the composite Z-score was -0.65 (inactive). Further, the z-score in experiment [15] was -0.586; in [17], -2.91 (inactive).

The record behind these values is PubChem BioAssay.
